Shiga inhibitor = inhibitors of Shiga toxin in Vero cells | Vero cells, Shiga toxin protein synthesis inhibition reporter | inhibition, % at 38.7 µM | 290,000 compounds, 9.2% hits; in the data active = inhibition mostly above about 28%, no sharp cut-off; inactive = mostly below about 43%; note: 0% is about no effect
Lassa entry inh = blocks Lassa virus binding to or entry into cells. Lassa virus pseudotype entry inhibition, cell reporter. Potency, µM (highest dose often 37.9 µM), without a hit: at the top dose activity change, negative = inhibition, hits mostly inhibitors. 300,000 compounds, 1.2% hits; calls by dose curve; tested in HEK293 cells; note: potency is the fitted concentration of half-maximal effect; % is set by controls: 0 for no effect and ±100 for the full control effect; nearly all actives have a fitted effect of over 50% in size
FMDV inh = foot and mouth disease virus antiviral activity. FMDV antiviral cell-based qHTS. Potency, µM (titrated, usually from 57.9 µM), without a hit: top-dose activity change, negative = inhibition, most hits filed as inhibitors. 410,000 compounds, 1.2% hits; calls by dose curve; tested in HEK293T cells; note: read-out not given here; potency is the fitted concentration of half-maximal effect; % is set by controls: 0 for no effect and ±100 for the full control effect; nearly all actives have a fitted effect of over 45% in size
MARV entry inh = inhibitors of Marburg virus binding or cell entry | Potency, µM (doses to about 37.8 µM), without a hit: top-dose activity change, negative = inhibition, actives largely listed as inhibitors | Marburg virus pseudotyped entry inhibition, cell reporter | 300,000 compounds, 1.8% hits | AID 540276; calls by dose curve; tested in HEK293 cells; note: potency is the fitted concentration of half-maximal effect; % is set by controls: 0 for no effect and ±100 for the full control effect
HCV inh = blocks hepatitis C virus. Huh7.5.1 HCVcc-Cre infection, luciferase reporter, 44 h. Potency, µM (highest dose often 41.8 µM), for inactives: at the top dose activity change, negative = inhibition, hits mostly inhibitors. 340,000 compounds, 3.4% hits; active = well fitted inhibition curve with a large enough effect; inconclusive = small, poorly fitted or top-dose-only effect, or another doubt; inactive = no such curve, though single readings can be large or run the other way; note: potency is the fitted concentration of half-maximal effect; % is set by controls: 0 for no effect and ±100 for the full control effect
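1,000 cells/well; 4 h culture; + compound; + HCVcc-Cre (~0.5 moi); 44 h; luciferase substrate, RT 15 min; read 15 sec.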
Cycloheximide cs = counter-screen hit for Shiga toxin inhibitors, cycloheximide; max response, %; AID 2314; 300,000 compounds, 12% hits; cell reporter, cycloheximide protein synthesis inhibition counterscreen; in the data active = max response mostly above about 13%, no sharp cut-off; inactive = mostly below about 14%; note: read at 38.3 µM for the half of the compounds with a filed dose; 0% is about no effect
The depositor's hits bear a star; ? = inconclusive; . = not tested or not shown; [ ] = remark or other dose. Most compounds without a hit are left out; they make up all but 13% or so of the library.

SMILES	Shiga inhibitor	Lassa entry inh	FMDV inh	MARV entry inh	HCV inh	Cycloheximide cs
CC(NC(=S)NCCc1ccccc1)C(c1cccs1)N1CCN(Cc2ccccc2)CC1 (stereo not drawn)	5.8	?	?	?	7.94µM*	3.2
CCN(CC)S(=O)(=O)c1ccc(N2CC(C(=O)NCc3ccc4c(c3)OCO4)CC2=O)cc1 (stereo not drawn)	.	.	-23.1%	.	?	.
C/C(=N\NC(=O)c1cccc(N/N=C(\C)c2ccco2)c1)c1ccco1	90.3*	.	8.0%	.	-18.9%	29.2*
Fc1ccccc1C1CCN(Cc2nc(CC3CC3)no2)C1 (stereo not drawn)	75.1*	12.9%[46.1 µM]	50.3%	?	-19.4%	27.6*
CCC(C(=O)OCC(=O)Nc1ccc(Cl)c(S(=O)(=O)N(C)C)c1)c1ccccc1 (stereo not drawn)	-17.4	?	?	11.2µM*	7.8%	1.1
Nc1cc(Cl)nc(N/N=C/c2c(O)ccc3ccccc23)n1	116.4*	?	-8.5%	?	?	26.3*
CCOC(=O)c1c(NC(C)=O)sc2c(OC)c(Br)ccc12	-18.0	29.8%	.	-14.0%	?	-3.0
Cc1cccc(NC(=O)c2nc[nH]c2C(=O)N[C@@H](CCCCNC(=O)OC(C)(C)C)C(=O)OC(C)(C)C)c1	-6.4	.	?	.	?	-2.8
COc1cc(CN=C(C)c2c(O)n(C3CCCCC3)c(=O)[nH]c2=O)cc(OC)c1	-2.8	?	?	-27.0%[46.1 µM]	10µM*	-4.0
Cc1ccc2cc(NC(=O)c3ccccc3C)ccc2n1	81.3*	-16.7%[46.1 µM]	35.0%	18.4%[46.1 µM]	-5.5%	33.7*
COCCn1c(SCC(=O)c2ccccc2)nc2c(c1=O)SC(C)C2 (stereo not drawn)	0.7	1.1%	.	2.0%	-26.8%	10.1
CC(C)c1ccc(N=c2c([N+](=O)[O-])nn(-c3ccc4c(c3)OCCO4)n2O)cc1	16.8	10.1%	.	-1.7%	-18.1%	14.1*
CCC(CC)=NNC(=O)c1ccccc1OCc1ccc(F)cc1	-2.9	?	-21.5%	0.3%	?	5.7
O=C(Cc1ccc(Cl)cc1)Nc1ncccn1	-1.9	23.3%[46.1 µM]	2.1%	21.2%[46.1 µM]	8.4%	-2.1
Cc1cc(C)c2nc(NC(=O)c3ccc(S(=O)(=O)N4CCC(C)CC4)cc3)sc2c1	.	21.3%[46.1 µM]	-9.2%	.	.	.
CCOC(=O)CSc1nc2ccccc2c(=O)n1CCN1CCOCC1	16.4	31.1%	-24.0%	4.9%	12.5%	-1.9
O=C(c1ccccc1)c1cc2c(cc1[N+](=O)[O-])OCCO2	16.3	.	19.8%	.	2.9%	12.2*
Cc1cc(NC(=O)c2ccc3c(c2)OCCO3)ccc1NC(=O)c1ccco1	-9.9	?	2.4%	?	?	11.8
COC(=O)c1[nH]c2ccccc2c1NC(=O)c1c(F)cccc1F	10.9	.	-17.4%	.	-14.5%	7.0
CC(C)CNS(=O)(=O)c1ccc(OCC(=O)Nc2ccc3c(c2)OCCO3)cc1	22.2	3.5%	53.0%	-14.6%	?	6.2
CCc1nn(CC(=O)NCCc2ccc(OC)cc2OC)c(=O)c2cc3occc3n12	-8.7	-13.1%[46.1 µM]	1.8%	-20.7%[46.1 µM]	?	-9.5
O=Cc1ccc(-c2ccc([N+](=O)[O-])cc2Cl)o1	8.4	2.0%	-14.8%	2.3%[46.1 µM]	0.5%	10.3
COc1cccc(-c2nc(C=O)cs2)c1	30.7*	19.2%	10.3%	10.9%	14.2%	12.9
CCc1ccc(-c2nc(CS(=O)CC(=O)O)c(C)o2)cc1 (stereo not drawn)	52.9*	.	-3.6%	.	17.3%	46.0*
CC(C)C1Oc2ccccc2N(CC(=O)N(Cc2ccccn2)C2CC2)C1=O (stereo not drawn)	-1.8	2.7%	0.0%	-13.2%	-24.7%	-0.9
SMILES	Shiga inhibitor	Lassa entry inh	FMDV inh	MARV entry inh	HCV inh	Cycloheximide cs
Cc1ccc(OCCC(=O)OCC(=O)NC2CCCC(C)C2C)cc1 (stereo not drawn)	.	.	-8.3%	.	11.5%	.
C=CCn1c(-c2cccc(S(=O)(=O)N3CCOCC3)c2)n[nH]c1=S	.	-5.4%	-15.1%	0.0%[46.1 µM]	19.0%	.
Cc1cc(C)c(NC(=O)CSc2nc3ccccc3c3nc(-c4ccccc4)nn23)c(C)c1	.	6.3%[46.1 µM]	-5.0%	.	.	.
O=C(NCCOc1ccccc1Cl)c1cc(F)c(F)cc1Cl	73.5*	1.2%	20.2%	?	11.7%	52.8*
Cc1ccc2cc(NC(=O)Cc3ccccc3)ccc2n1	91.7*	.	70.9%	.	-2.0%	53.3*
CCN1CCN(CCCNC(=O)c2cnn(-c3ccccc3Cl)c2C2CCN(C(=O)OC(C)(C)C)CC2)CC1	.	13.0%[46.1 µM]	-4.5%	.	.	.
